The results in this text go back to PubChem BioAssay (EPA / NIEHS).

Each structure is given as a SMILES string. Inconclusive results are not listed. The source made the active and inactive calls. How the source made its calls: active means hit-call score of the fitted dose curve at least 0.9, where 1 is the maximum; inconclusive means response in the unintended direction; inactive means score below 0.9.

The nature of the test: CCTE_Deisenroth_AIME_384WELL_CTox_Inactive: Cytotoxicity Assessment (CTOX) in CCTE's 384-well Estrogen Receptor Transactivation Assay without AIME metabolic competence (metabolism negative), Deisenroth Lab (AID 2284039).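 Further: cell viability via live-cell protease substrate cleaved to fluorescent probe; cells exposed 24 h to medium preincubated 2 h with alginate-water beads without S9.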 As for the experimental part:
CCTE_Deisenroth_AIME_384WELL (AIME metabolism assay) is a cell-based, single-readout assay that uses VM7Luc4E2, a human mammary gland/breast cell line, with measurements taken at 24 hour after chemical dosing in a 384-well plate.CCTE_Deisenroth_AIME_384WELL_CTox_Inactive is one of four assay components measured or calculated from the CCTE_Deisenroth_AIME_384WELL assay. It is designed to make measurements of a protease substrate, a type of viability indicator, as detected with substrate cleavage to a fluorescent probe in living cells.CCTE_Deisenroth_AIME_384WELL_CTox_Inactive is a component of the CCTE_Deisenroth_AIME_384WELL assay that measures the effect of retroftting the VM7Luc ERTA assay with the Alginate Immobolization of Metabolic Enzymes (AIME) metabolism method. AIME is optimized to impart phase I hepatic metabolism using phenobarbital/beta-naphthoflavone induced hepatic S9 from male Sprague Dawley rats. Parent chemicals are incubated for 2 hours in the AIME assay prior to transfer to the VM7Luc ERTA assay plate. […] This endpoint evaluates cytotoxicity in metabolism negative mode. Using a type of flourescent probe in VM7Luc cells, loss-of-signal activity can be used to understand loss of viability. This assay endpoint, CCTE_Deisenroth_AIME_384WELL_CTox_Inactive, was analyzed with bidirectional fitting in the ERTA assay.
The AIME procedure consists of a preparative "pre-stamping" step using a barium chloride/poly-L-lysine (PLL) solution followed by "stamping" the lid in alginate-hepatic S9 (metabolism positive) or alginate-water (metabolism negative) to form microspheres. Once stamping is completed, the AIME lids are placed in duplicate microplates (metabolism positive or negative) containing chemical solutions and incubated for two hours to facilitate metabolic reactions. The conditioned medium, containing parent chemical or metabolites, is then transferred to the cell-based VM7Luc Estrogen Receptor Transactivation Assay (ERTA) for 24 hours. A typical experimental design tests a 10-point concentration series (0.002 - 200 uM) for 8 compounds (96-well format)1 or 32 compounds (384-well format)2 in single technical replicate. AIME assay controls include trans-stilbene (bioactivated control) and ethylparaben (bioinactivated control). ERTA assay plate controls include 17-beta estradiol (positive control) and DMSO (solvent control). Experiments typically comprise a minimum of four experimental replicates (n=4).
With `Nc1ccc(Cl)c(Cl)c1`, the result was inactive. For `CCCCCCCCCCCCCCCC[N+](C)(C)C`, the AC50 is 100 µM (active).

As for `Cc1cc(C)c(C2=C(OC(=O)CC(C)(C)C)C3(CCCC3)OC2=O)c(C)c1`, the compound was called inactive. Regarding `C=CCN(CC=C)C(=O)C(Cl)Cl`, the result was inactive. Take `Cc1ccc(C)c2ccccc12`: the call was inactive. Turning to `O=C(O)CCl`, the result was inactive. `CC(C)(c1cc(Cl)c(O)c(Cl)c1)c1cc(Cl)c(O)c(Cl)c1`: the half-maximal activity concentration (AC50) was 153 µM (active).

As to `N#CCCCCC#N`, the call was inactive.

Consider `O=[N+]([O-])c1ccc(Cl)cc1`, for which the result was inactive.

`Nc1ccccc1`: the compound was classed as inactive. In the case of `CCOP(O)OCC`, the compound was called inactive. On the same count and under the same terms, next, `O=S(=O)(O)OOS(=O)(=O)O`: “inactive”. Turning to `CN(C)N`, the compound was called inactive.
